Assay outcomes from PubChem.
IL1B secr inh = blocks inflammasome-driven IL-1 beta release; AID 743279; activity change, % at 57.5 µM; THP-1 LPS/ATP IL-1B secretion, AlphaLISA, 16 h; active compounds read low; 360,000 compounds, 4.7% hits; in the data active = activity change below about -50%; inconclusive = mostly about -30% to -49%
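THP-1 cells pretreated 1 hr with compounds (up to 57.5 uM final), then stimulated with LPS (250 ng/mL final) plus ATP (1.25 mM final); secreted IL-1B measured by AlphaLISA after 16 hr, decreased signal indicating inhibition.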
DRD3 antagonist = D3 dopamine receptor (human) antagonism | max response, negative = inhibition, % | 360,000 compounds, 2.5% hits | D3R cells, DiscoveRx beta-arrestin luminescence, antagonist mode; active compounds read low; in the data active = max response below about -50%; inconclusive = no clear call, values can overlap the other calls
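Cells expressing the human receptor were seeded at 1500 cells/well, incubated overnight at 37 degrees C in 5% CO2, then exposed to library compounds with dopamine controls for 90 minutes at 37 degrees C before luminescent detection.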
TDP1 cell noCPT = qHTS for Inhibitors of human tyrosyl-DNA phosphodiesterase 1 (TDP1): qHTS in cells in absence of CPT; Potency, µM (titrated, usually from 46.2 µM), actives largely listed as inhibitors; DT40 Tdp1-/- hTDP1 cells, no CPT, ATP luminescence, 48 h; 420,000 compounds, 15% hits; AID 686978, 2013; also: nearly all actives have a fitted effect of over 55% in size
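Chicken DT40 Tdp1-/- cells stably complemented with human TDP1 were seeded at 400 cells/well with DMSO in place of 20 nM camptothecin. After compound pinning, cells grew at least 48 hr at 37 °C; viability read by CellTiter-Glo luminescence.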
DT40 TDP1 CPT = DT40-hTDP1 cell growth loss with CPT | chicken DT40 Tdp1-/-;hTDP1 cells + 20 nM CPT, ATP luminescence, 48 h | Potency, µM (top dose mostly 46.2 µM), hits mostly inhibitors | 420,000 compounds, 12% hits; also: nearly all actives have a fitted effect of over 55% in size
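Cell growth measured by CellTiter-Glo luminescence after a minimum 48 h, 37 C compound exposure with 20 nM CPT in Tdp1-knockout DT40 cells stably expressing hTDP1, seeded 400/well; qHTS titration format.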
D3 ag = D3 dopamine receptor (human) agonism | AID 652048 | max activation, % | 410,000 compounds, 0.58% hits | D3R DiscoveRx beta-arrestin cells, luminescence, 90 min | P35462; in the data active = max activation above about 30%
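Agonist mode: compounds and dopamine controls were applied to plated cells for 90 min at 37 degrees C after an overnight attachment at 1500 cells/well. Luminescent read-out followed 30 - 60 minutes at room temperature with DiscoveRx detection reagent.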
ClpP mod = qHTS Assay for Activators of ClpP; 340,000 compounds, 1.9% hits; ATP-dependent Clp protease proteolytic subunit (Bacillus subtilis (strain 168)), P80244; Potency, µM (doses to about 57.5 µM); AID 651965, 2013; purified B. subtilis ClpP, FRET peptide cleavage, 20 min; active = well fitted falling curve with a large enough effect; inconclusive = small, poorly fitted or top-dose-only effect; inactive = no such curve, though single readings can be large or run the other way; also: the source files actives as falling curves though it sought activators and does not explain the sign; nearly all actives have a fitted effect of over 65% in size
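FRET quenching reversal measured ClpP activation: 10 microg/mL B. subtilis ClpP at pH 8 with the FRET-FV decapeptide, read at 430 nm after 320 nm excitation. The 20-min minus 0-min signal was scaled between DMSO/no-enzyme wells and ADEP (5.8 microM final).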
Large screens that a line does not name were inactive; ! = not confirmed by another sample. Most compounds without a hit are left out; they make up all but 21% or so of the library. Unless noted, calls follow the shape of the dose curve; as a rule, active = well fitted inhibition curve with a large enough effect; inconclusive = small, poorly fitted or top-dose-only effect; inactive = flat fitted curve, though single readings scatter.

Oc1ccccc1N=Cc1c(O)ccc2oc3c(c12)CCCC3	TDP1 cell noCPT inconclusive, DT40 TDP1 CPT inconclusive
CSc1ncc(Cl)c(C(=O)Nc2ccc(S(=O)(=O)N3CCC(C)CC3)cc2)n1	TDP1 cell noCPT 23.1µM, DT40 TDP1 CPT 23.1µM (no result: IL1B secr inh, DRD3 antagonist)
CC1Cn2c(C(=O)NCc3ccccc3Cl)cc3cccc(c32)S1 (configuration not stated)	TDP1 cell noCPT inconclusive, DT40 TDP1 CPT inconclusive, ClpP mod 28µM (no result: IL1B secr inh, DRD3 antagonist)
COc1cccc(CN2CCC2(C)C(=O)Nc2cccc(Oc3ccccc3)c2)c1OC (configuration not stated)	TDP1 cell noCPT 21µM, DT40 TDP1 CPT 23µM
CC(C)N1C[C@@H](Sc2ccccn2)C[C@H]1C(=O)Nc1ccc2c(c1)Nc1ccccc1CC2	none (no result: IL1B secr inh, DRD3 antagonist, D3 ag, ClpP mod)
O=C(Nc1nnc(Cc2ccc(Cl)cc2)s1)C1CCN(C(=O)c2ccco2)CC1	TDP1 cell noCPT inconclusive, DT40 TDP1 CPT inconclusive (no result: IL1B secr inh, DRD3 antagonist, D3 ag)
COc1ccccc1C=NNc1nc(C)cc(=O)[nH]1	none
COc1ccc(-c2cc(=S)ss2)cc1	TDP1 cell noCPT inconclusive, DT40 TDP1 CPT 19µM (no result: IL1B secr inh, DRD3 antagonist, ClpP mod)
CSc1ncc(Cl)c(C(=O)N(Cc2ccc(N(C)C)cc2)Cc2ccco2)n1	TDP1 cell noCPT 7.3µM, DT40 TDP1 CPT inconclusive (no result: IL1B secr inh, DRD3 antagonist)
Cc1ccc2[nH]c(CSc3nnc(NC(=O)COc4ccccc4Cl)s3)cc(=O)c2c1	TDP1 cell noCPT inconclusive, DT40 TDP1 CPT inconclusive (no result: IL1B secr inh, DRD3 antagonist)
COc1ccc(CC(N)c2csc(Nc3cccc(OC)n3)n2)cc1 (configuration not stated)	DRD3 antagonist -83, TDP1 cell noCPT 13µM, DT40 TDP1 CPT 15µM
COC(=O)c1c(-c2cccs2)csc1NC(=O)c1cc(OC)cc(OC)c1	TDP1 cell noCPT inconclusive, DT40 TDP1 CPT 16µM (no result: IL1B secr inh, DRD3 antagonist)
CCc1nc2cc(C(=O)N[C@H]3CCCCNC3=O)cc(NC(=O)c3ccccc3OC)c2n1C	none (no result: IL1B secr inh, DRD3 antagonist, D3 ag, ClpP mod)
CCOC(=O)c1sc(NC(=O)CN2C(=O)NC3(CCCCCCC3)C2=O)c(C(=O)OCC)c1C	TDP1 cell noCPT inconclusive, DT40 TDP1 CPT inconclusive
CCCCN1C[C@H](CSC)[C@@H](CC(=O)Nc2ccc(Br)cc2)C1=O	TDP1 cell noCPT 23µM, DT40 TDP1 CPT inconclusive
COC(=O)Cn1c(CN(C)Cc2ccccc2)nc2c1c(=O)n(C)c(=O)n2C	TDP1 cell noCPT inconclusive, DT40 TDP1 CPT inconclusive
Cc1cc(S(=O)(=O)NCC(C)C)ccc1OCC(=O)NCc1ccco1	none (no result: ClpP mod)
Cc1ccsc1/C=N/N=C/c1sccc1C	TDP1 cell noCPT inconclusive
Cn1c(N=NC(=O)c2ccccc2)c(O)c2ccccc21	TDP1 cell noCPT 23µM, DT40 TDP1 CPT inconclusive
Cc1ccc(-n2ncc3c(=O)n(CC(=O)N4CCN(C(=O)c5ccco5)CC4)cnc32)cc1	none
CCOC(=O)N1CCC(NC(=O)c2cc3c(C)nc4ccccc4c3o2)CC1	TDP1 cell noCPT 21µM, DT40 TDP1 CPT 9.2µM
CCC/C=C/c1ccc(CN2C(C(C)C)C(=O)N(Cc3cn(CCOCOC)nn3)CCS2(=O)=O)cc1 (configuration not stated)	TDP1 cell noCPT inconclusive, DT40 TDP1 CPT inconclusive
O=C(Cc1ccccc1)Nc1ccccc1N1CCCC1	TDP1 cell noCPT inconclusive, DT40 TDP1 CPT inconclusive
Cc1ccc(S(=O)(=O)/N=C2/NC(=O)/C(=C/c3cccnc3)S2)cc1	TDP1 cell noCPT 29µM, DT40 TDP1 CPT inconclusive
Cc1ccc(NC(=O)CN(C)S(=O)(=O)c2ccc3c(c2)n(C)c(=O)c(=O)n3C)c(C)c1	TDP1 cell noCPT inconclusive, DT40 TDP1 CPT 18.4µM, ClpP mod 31.6µM!
O=C(NC1CCCCC1)C1c2ccccc2C(=O)N1Cc1ccc2c(c1)OCO2 (configuration not stated)	none
CCCCNc1c(CC(C)C)nc2nc(C)cc(C)n12	TDP1 cell noCPT 23µM, DT40 TDP1 CPT 16µM
